Compound activity from PubChem BioAssay.
FBPA Giardia inh: qHTS Assay for Inhibitors of Fructose-1,6-bisphosphate Aldolase from Giardia Lamblia; A8B2U2; purified Giardia FBPA; Potency, µM (doses to about 59.6 µM), hits mostly inhibitors; 290,000 compounds, 0.71% hits; AID 2451, 2010; also: nearly all actives have a fitted effect of over 55% in size
Target sequence (A8B2U2 whole entry, looked up): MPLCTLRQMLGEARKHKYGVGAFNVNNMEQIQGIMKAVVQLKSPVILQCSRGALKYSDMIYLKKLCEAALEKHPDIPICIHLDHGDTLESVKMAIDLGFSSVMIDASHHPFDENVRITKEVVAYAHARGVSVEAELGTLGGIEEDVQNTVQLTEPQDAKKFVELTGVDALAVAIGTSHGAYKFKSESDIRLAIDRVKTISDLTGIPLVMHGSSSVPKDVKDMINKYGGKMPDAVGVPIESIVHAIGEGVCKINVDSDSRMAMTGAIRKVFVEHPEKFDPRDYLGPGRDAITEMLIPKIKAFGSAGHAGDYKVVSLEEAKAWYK
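40 nM FBPA preincubated 10 min at RT with compound (up to 57.5 uM final), then substrate plus GAPDH/TPI/NAD/arsenate coupling and diaphorase/resazurin added. Fluorescence read after 20 min at RT, 525/598 nm.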
RE007 growth inh: qHTS Assay for Inhibitors of the HIV-1 protein Vpr; S. pombe RE007 Vpr strain, BacTiter-Glo ATP luminescence, 24 h; Potency, µM (doses to about 92.2 µM), most hits filed as inhibitors; 360,000 compounds, 0.21% hits; active = well fitted falling curve with a large enough effect; inconclusive = small, poorly fitted or top-dose-only effect; inactive = no such curve, though single readings can be large or run the other way; also: nearly all actives have a fitted effect of over 50% in size
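Fission yeast RE007 carrying one integrated HIV-1 vpr copy, seeded at OD 0.01 in PMG+AL medium with 23 nL pinned compound. Grown 24 h at 30 degrees; viability read by BacTiter-Glo luminescence after 5 min.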
LmPK inhibitor: qHTS Assay for Inhibitors of Leishmania Mexicana Pyruvate Kinase (LmPK); Q27686; purified LmPK, Kinase-Glo ATP luminescence, 1 h; Potency, µM (series often up to 57.5 µM), usual class: inhibitors; 290,000 compounds, 0.37% hits
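Pyruvate kinase activity monitored as ATP production (luciferase luminescence). Conditions: 0.1 nM enzyme, 0.5 mM PEP, 0.1 mM ADP, 1 h, RT; normalized against uninhibited and no-enzyme wells.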
Shiga inhibitor: A qHTS for Small Molecule Inhibitors of Shiga Toxin; 290,000 compounds, 9.2% hits; Vero cells, Shiga toxin protein synthesis inhibition reporter; inhibition, % at 38.7 µM; in the data active = inhibition mostly above about 28%, no sharp cut-off; inactive = mostly below about 43%
Tb PYK inh: qHTS of Trypanosoma Brucei Inhibitors; TbPYK enzyme, Kinase-Glo Plus ATP luminescence, 45 min; Potency, µM (top dose mostly 76.8 µM), actives largely listed as inhibitors; 410,000 compounds, 0.12% hits; AID 624173, 2012; also: nearly all actives have a fitted effect of over 50% in size
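Assay buffer: 50 mM TEA pH 7.2, 100 mM KCl, 10 mM MgCl2, 0.05% BSA, 0.01% Tween-20. Pyruvate kinase from T. brucei plus substrate met compound, then ADP (130 uM final). Luminescence was read post 45 min RT.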
CHX counter: Cycloheximide Counterscreen for Small Molecule Inhibitors of Shiga Toxin; max response, %; cell reporter, cycloheximide protein synthesis inhibition counterscreen; 300,000 compounds, 12% hits; AID 2314, 2010; in the data active = max response mostly above about 13%, no sharp cut-off; inactive = mostly below about 14%; also: read at 38.3 µM for the half of the compounds with a filed dose
Large screens that a line does not name were inactive. The entries come from a sample that favours hits as a whole. Unless noted, calls follow the shape of the dose curve; as a rule, active = well fitted curve in the direction sought with a large enough effect; inconclusive = small, poorly fitted or top-dose-only effect, or another doubt; inactive = no such curve, though single readings can be large; an effect the other way counts as inactive or inconclusive.

N#C/C(=C\c1ccc(N2CCOCC2)c([N+](=O)[O-])c1)c1nc2ccccc2[nH]1	CHX counter 13
COc1cc(C(=O)OCCCN2CCOCC2)ccc1O	CHX counter 17
CC(C)(C)[C@H]1C=C(C(=O)Nc2ccccc2)O[C@@H](OCc2ccc(CO)cc2)C1	CHX counter 12
COc1ccccc1C(=O)NCCC(=O)NCC(c1ccco1)N1CCCC1 (centres undefined)	none (no result: FBPA Giardia inh, LmPK inhibitor, Shiga inhibitor, CHX counter)
CCOC(=O)C1CCN(C(=O)COC(=O)/C=C/c2cccc(OC)c2OC)CC1	none (no result: FBPA Giardia inh, LmPK inhibitor, Shiga inhibitor, CHX counter)
CCOC(=O)c1sc2ccccc2c1S(=O)(=O)NCc1ccccc1OC	none (no result: FBPA Giardia inh, RE007 growth inh, LmPK inhibitor, Shiga inhibitor, CHX counter)
O=C(OCc1ccccc1)c1ccccc1O	none (no result: FBPA Giardia inh, LmPK inhibitor, Shiga inhibitor, CHX counter)
COc1ccccc1NC(=O)c1cc(S(=O)(=O)NCCC2=CCCCC2)ccc1F	none (no result: FBPA Giardia inh, RE007 growth inh, LmPK inhibitor, Shiga inhibitor, CHX counter)
COc1cccc(NC(=O)Nc2ccc3nsnc3c2)c1	Shiga inhibitor 97, CHX counter 31
O=C(N/N=C/c1cccc([N+](=O)[O-])c1)c1cc(-c2ccc3c(c2)OCO3)n[nH]1	none
O=c1c(=NNc2ccccc2Cl)c(=O)c2ccccc12	LmPK inhibitor 16µM, Shiga inhibitor 83, CHX counter 41
O=C(CS(=O)(=O)c1ccc(Cl)cc1)NCCS(=O)(=O)c1ccc(Cl)cc1	none
COc1ccc(OC)c(S(=O)(=O)Nc2cccc(-c3ccc(N4CCCCC4)nn3)c2)c1	none (no result: FBPA Giardia inh, RE007 growth inh, LmPK inhibitor, Shiga inhibitor, CHX counter)
CCN1c2cc(C)ccc2-n2cccc2C12CCN(C(=O)Nc1cc(OC)c(OC)c(OC)c1)CC2	none (no result: FBPA Giardia inh, RE007 growth inh, LmPK inhibitor, Shiga inhibitor, CHX counter)
Cc1cc(C)n(C(=O)c2ccc(C)o2)n1	none
O=C(CSCc1ccc(Br)cc1)N1CCCC1	CHX counter 25
Clc1ccccc1CNCCCSc1nnnn1-c1ccccc1	none (no result: FBPA Giardia inh, RE007 growth inh, LmPK inhibitor, Shiga inhibitor, CHX counter)
CC(=O)c1ccc(OCC(=O)N2CCCCC2)cc1	none (no result: FBPA Giardia inh, RE007 growth inh, LmPK inhibitor, Shiga inhibitor, CHX counter)
COc1ccc(C(=O)NC(=O)NC2(C(Cl)(Cl)Cl)OCCO2)cc1	Shiga inhibitor 76.0, CHX counter 51.5
Cc1noc(-c2ccc(CSCCC(=O)O)cc2)c1NC(=O)OC(C)c1ccccc1Cl (centres undefined)	none (no result: RE007 growth inh, LmPK inhibitor, Tb PYK inh)
CCCn1c(=N)n(CC(=O)C(C)(C)C)c2ccccc21	none
COc1ccc(-c2csc(NC(=S)NC(=O)/C=C/c3ccco3)n2)cc1Br	none
O=C(Cc1cc(=O)[nH][nH]1)N/N=C/C(Cl)=C/c1ccccc1	none
CCOC(=O)c1csc(NC(=O)c2cc3ccccc3o2)n1	Shiga inhibitor 75, CHX counter 55
COc1ccc2[nH]cc(CCNc3nc(-c4cccnc4)nc4ccccc34)c2c1	none (no result: RE007 growth inh, LmPK inhibitor, Shiga inhibitor, Tb PYK inh, CHX counter)
CCOc1ccc(NC(=O)CCSc2nc(-c3ccc4c(c3)OCO4)cc(C(F)(F)F)n2)cc1	none (no result: FBPA Giardia inh, RE007 growth inh, LmPK inhibitor, Shiga inhibitor, CHX counter)
COc1cccc(Nc2ncc3nc(C)c(=O)n(CCc4ccccc4)c3n2)c1	none (no result: RE007 growth inh, LmPK inhibitor, Shiga inhibitor, Tb PYK inh, CHX counter)
C=CCSc1nnc2c(n1)OC(c1ccco1)Nc1ccccc1-2 (centres undefined)	FBPA Giardia inh inconclusive, Shiga inhibitor active, CHX counter 40
Cc1cccc(NC(=O)CSc2nc(=O)n(CCCN3CCOCC3)c3c2CCCC3)c1	none (no result: FBPA Giardia inh, LmPK inhibitor, Shiga inhibitor, CHX counter)
COc1ccc(C(=O)N/N=C(/C)c2ccc(N3CCCCC3)cc2)cc1	Shiga inhibitor 74, CHX counter 30
COc1ccc(NC(=O)Nc2nnc(Cc3ccc(OC)c(OC)c3)s2)cc1	none
CCN(CC)CCN1C(=O)C(=O)/C(=C(/O)c2c(C)[nH]c(C(=O)OC)c2C)C1c1cccs1 (centres undefined)	CHX counter 23
COCc1nc(-c2ccc(-c3ccccc3)nc2OC)no1	Shiga inhibitor 156, CHX counter 64
O=C1C(Cl)=C(NCCCN2CCOCC2)C(=O)N1CCc1ccccc1	CHX counter 24.1
COc1ccc(C2c3[nH]c4ccccc4c3CCN2C(=O)c2ccccc2C(C)=O)c(F)c1 (centres undefined)	Shiga inhibitor 29, CHX counter 18
COc1ccccc1NC(=O)CSc1nncn2c1cc1sccc12	none (no result: FBPA Giardia inh, RE007 growth inh, LmPK inhibitor, Shiga inhibitor, CHX counter)
CCOC(=O)c1oc2nc3c(cc2c1N)COC(C)(C)C3	Shiga inhibitor 82, CHX counter 20
N#C/C(=C\c1ccc(F)c(Br)c1)C(=O)NC1CC1	Shiga inhibitor 42, CHX counter 30 (no result: FBPA Giardia inh)
Cc1ccc(C2=NN(CC(=O)NCCc3ccc(Cl)cc3)C(=O)CC2)cc1	none (no result: FBPA Giardia inh, RE007 growth inh, LmPK inhibitor, Shiga inhibitor, CHX counter)
CC(O)(c1ccc(F)c(F)c1)c1nc(-c2ccc3ccccc3c2)cs1 (centres undefined)	none (no result: FBPA Giardia inh, LmPK inhibitor, Shiga inhibitor, CHX counter)
O=C(NC1CCCCCC1)c1ccc2c(=O)n3c(nc2c1)CCCCC3	CHX counter 31
CN(C)/C=C1\SC(=S)N(c2ccc(F)cc2)C1=O	CHX counter 33.3
COC(=O)CSc1ccc(-c2nc3ccc(C)cc3[nH]2)cn1	CHX counter 20
CC(=O)N1CCN(Cc2nc3cc(NC(=O)c4ccccc4Cl)ccc3n2C)CC1	none
CC(C)(C)C(=O)OCc1cn(-c2ccccc2)nn1	Shiga inhibitor 59.4, CHX counter 30.4
Oc1ccc(C=NC2CCCCC2)c(O)c1	none
CCN/N=C(\Cc1nc2ccccc2[nH]1)c1ccccc1	CHX counter 20
O=C(CN1CCN(c2ccc(O)cc2)CC1)Nc1ccccc1C(=O)NCCc1ccccc1	Tb PYK inh 28µM (no result: FBPA Giardia inh, LmPK inhibitor, Shiga inhibitor, CHX counter)
